Measurements published in the supplement of paper PMC4723716.
Over roughly 3,600 compounds, “viability index relative to DMSO control” has its median near 0.81; the lowest 2% begin near 0.13. Shown is part of a subset that was picked to be rich in the lowest values.

System: Plasmodium falciparum NF54 stage V gametocytes
Assay: viability index relative to DMSO control (fraction); higher = less gametocyte killing
Settings: 1.25 µM, incubation time: 72 h
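Further: Saponin-lysis sexual stage assay in serum-free medium: MitoTracker Red CMXRos staining plus saponin, high-content imaging, particle count per well divided by plate mean of DMSO wells.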

In order of rising viability index:
1. N#CC(=CC=Cc1ccc([N+](=O)[O-])o1)c1nc2ccccc2[nH]1  0.0143
2. COc1cc(Nc2cncc(-c3ccc(C(N)=O)cc3)n2)cc(OC)c1OC  0.0179
3. N#Cc1cc2nc3c(nc2cc1C#N)-c1ccccc1C3=O  0.0308
4. CN1C(=O)N(C)C2(c3ccccc3)NN3C(=NC12c1ccccc1)SC1=C3C(=O)c2ccccc2C1=O (configuration not stated)  0.0309
5. Cc1oc2c(c1C(=O)NC1CCS(=O)(=O)C1)C(=O)c1ccccc1C2=O (configuration not stated)  0.0502
6. COc1cc(OC)c(NC(=O)C2c3ccccc3C(=O)N(CC(C)C)C2c2cccs2)cc1Cl (configuration not stated)  0.0683
7. COc1ccc(NC(=O)C2c3ccccc3C(=O)N(CC(C)C)C2c2cccs2)cc1OC (configuration not stated)  0.0723
8. Cc1oc2c(c1C(=O)NCCCn1ccnc1)C(=O)c1ccccc1C2=O  0.0826
9. c1ccc2nc3c(nnc4ccccc43)nc2c1  0.092
10. CCOC(=O)C1CCN(C(=O)c2c(C)oc3c2C(=O)c2ccccc2C3=O)CC1  0.0992
11. S=C(NN=CC=NNC(=S)Nc1ccccc1)Nc1ccccc1  0.104
12. CC(NCCN1CCNCC1)c1cc(C(C)(C)C)cc2c1CCC2(C)C (configuration not stated)  0.104
13. COc1ccc(NC(=O)C2c3ccccc3C(=O)N(CC(C)C)C2c2cccs2)cc1Cl (configuration not stated)  0.104
14. COC(OC)C(C)=NNC(N)=S  0.112
15. CC(C)=CCCC(C)=CCCC(C)NCCN1CCNCC1 (configuration not stated)  0.135
16. Cc1oc2c(c1C(=O)NCC1CCCO1)C(=O)c1ccccc1C2=O (configuration not stated)  0.195
17. CC(C)CN1C(=O)c2ccccc2C(C(=O)Nc2cccc(Cl)c2)C1c1cccs1 (configuration not stated)  0.209
18. Cc1oc2c(c1C(=O)NCc1cccnc1)C(=O)c1ccccc1C2=O  0.231
19. CC(C)CN1C(=O)c2ccccc2C(C(=O)Nc2ccc(F)c(Cl)c2)C1c1cccs1 (configuration not stated)  0.237
20. CC(=NNC(N)=S)C(C)=NNC(N)=S  0.27
21. CC(C)CN1C(=O)c2ccccc2C(C(=O)Nc2ccc(C(C)C)cc2)C1c1cccs1 (configuration not stated)  0.281
22. CC(NCCCN(C)C)c1cc(C(C)(C)C)cc2c1CCC2(C)C (configuration not stated)  0.283
23. CC(C)(C)NC(=S)NN=CC=NNC(=S)NC(C)(C)C  0.299
24. CCOC(=O)c1ccc2nc3c(nc2c1)C(=O)c1ccccc1C3=O  0.359
25. COc1cc(Cl)c(C)cc1NC(=O)C1c2ccccc2C(=O)N(CC(C)C)C1c1cccs1 (configuration not stated)  0.398
26. CCN(CC)CCNc1ccc(Nc2ccnc3cc4ccccc4cc23)cc1  0.423
27. COc1ccc(Cl)cc1NC(=O)C1c2ccccc2C(=O)N(CC(C)C)C1c1cccs1 (configuration not stated)  0.426
28. Cc1oc2c(c1C(=O)N1CCN(C)CC1)C(=O)c1ccccc1C2=O  0.43
29. CC(=O)N(C1=C(N2CCOCC2)C(=O)c2ccccc2C1=O)c1ccc(C(C)C)c(C)c1  0.509
30. CCCCCc1ccc(OCCCC[n+]2cccc(C)c2C)c(CCCCC)c1  0.521
31. COc1cc(Nc2cncc(-c3ccncc3)n2)cc(OC)c1OC  0.524
32. COc1cc(OC)c(NC(=O)C2c3ccccc3C(=O)N(C)C2c2cccs2)cc1Cl (configuration not stated)  0.546
33. O=S(=O)(NCCNc1ncnc2scc(-c3ccccc3)c12)c1ccc(Cl)c(Cl)c1  0.554
34. S=P(OCC1C(COP(=S)(c2ccccc2)c2ccccc2)C1(Cl)Cl)(c1ccccc1)c1ccccc1 (configuration not stated)  0.562
35. Cc1oc2c(c1C(=O)N1CCC(C)CC1)C(=O)c1ccccc1C2=O  0.587
36. CCN(CC)c1ccc(C=C(C#N)c2nc3ccccc3[nH]2)o1  0.609
37. Cc1ccc(-c2cc3c(nn2)-c2ccccc2C3=O)cc1  0.65
38. CSc1ccc(C=CC(=O)NC(=O)c2ccccc2O)cc1  0.661
39. CCOC(=O)c1nnn(-c2nonc2N)c1-c1ccc(Br)cc1  0.676
40. CCOC(=O)C1=C(C)NC2=C(C(=O)CC(c3ccc(OC)c(OC)c3)C2)C1c1ccccc1OC (configuration not stated)  0.68
41. Brc1ccc2[nH]c3nc4ccccc4nc3c2c1  0.699
42. CCOC(=O)C1=C(C)NC2=C(C(=O)CC(c3ccc(Cl)cc3)C2)C1c1ccc(Br)cc1 (configuration not stated)  0.725
43. CCOC(=O)C1CCCN(C(=O)c2c(C)oc3c2C(=O)c2ccccc2C3=O)C1 (configuration not stated)  0.726
44. O=C1CN(C(=O)CCC2CCCC2)C(c2ccc(F)cc2)c2cc(Cl)ccc2N1 (configuration not stated)  0.751
45. N#CC(=Cc1ccc(Sc2ccccc2)o1)c1nc2ccccc2[nH]1  0.776
46. Cc1c(Cl)cccc1NCC(=O)NN=C1CCCC1  0.779
47. CCOC(=O)c1c(NC(=O)CSc2nnc(CNC(=O)c3ccc(C)c(C)c3)n2C2CCCCC2)sc2c1CCC2  0.784
48. COc1cc(C(=O)Nc2nnc(-c3ccccc3)o2)cc(OC)c1OC  0.81
49. O=C(C1CCN(c2nnnn2-c2ccccc2)CC1)N1CCc2ccccc2C1  0.826
50. Oc1ccc2ccccc2c1CNc1nc2ccccc2[nH]1  0.865
51. CCOC(=O)c1sc(Nc2c(Cl)cc(S(N)(=O)=O)cc2Cl)nc1C  0.886
52. CCOC(=O)c1c(C)oc2c1C(=O)c1ccccc1C2=O  0.902
53. Cc1cc(C)n(-c2ccc(NC(=O)C3CCN(Cc4cc(C)c(C)o4)CC3)cc2)n1  0.926
54. O=S(=O)(c1ccc(Cl)cc1)N1CCN(C(=S)NCc2ccco2)CC1  0.959
55. FC(F)(F)c1ccc(Nc2nnnc3ccccc23)cc1  1.04
56. CCOC(=O)C1=C(C)N(CCNc2ncc(C(F)(F)F)cc2Cl)C(=O)CC1  1.04
57. Cc1cc(I)ccc1N1C(=O)C2C3c4ccccc4C(CO)(c4ccccc43)C2C1=O (configuration not stated)  1.06
58. Cc1[nH]c2ccccc2c1C=Cc1cc[n+](C)cc1  1.08
59. OC1CCCCC1C1(NC(=S)Nc2ccccc2)CCCCC1 (configuration not stated)  1.08
60. Oc1c(C(Nc2ccccn2)c2ccc(Br)cc2)ccc2cccnc12 (configuration not stated)  1.1
61. CCCn1c(=N)c(C(=O)NC2CCCCC2)cc2c(=O)n3cccc(C)c3nc21  1.15
62. CC12C(=O)N(c3cccc(C(=O)O)c3)C(=O)C1C1c3ccccc3C2c2ccccc21 (configuration not stated)  1.15
